Screening data: PubChem, National Center for Advancing Translational Sciences (NCATS)
Nrf2 block – blocks Nrf2 signaling. A549 ARE-Fluc reporter, luciferase luminescence, 18-24 h. Potency, µM (top dose mostly 46 µM), for inactives: at the highest dose activity change, negative = inhibition, actives largely listed as inhibitors. hit rate 2.1% among 360,000. AID 504444; also: potency is read from the fitted curve at half-maximal effect; % is scaled to controls: 0 for no effect and ±100 for the full control effect; nearly all actives have a fitted effect of over 60% in size
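Nrf2 activity is the BugLite luminescence, read 15 min after reagent at room temperature, following CellTiter-Fluor cytotoxicity readout (30 min, 37C). Compound titrations were applied for 18-24 h to 5000 A549 ARE_Fluc cells/well in 5% FBS OPTI-MEM.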
CCT modulator – cytosolic chaperonin activity modulation; purified chaperonin ATPase assay, HTRF ADP detection, 30 min; hit rate 0.3% among 360,000; activity change, % (no concentration beside the values), hits read low; in the data active = activity change below about -30%; also: % is scaled to controls: 0 for no effect and ±100 for the full control effect
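Nucleotide hydrolysis assay: TRiC at 20–40 nM final (set by batch activity) with 10 uM ATP, 30 min at 37 °C, in presence of 76 uM compound. Detection by competitive ADP HTRF, 30 min ambient.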
Nrf2 activator – Nrf2 pathway activation; AREc32 ARE-luciferase reporter (MCF7-derived line), luminescence, 24 h; Potency, µM (top dose mostly 46.1 µM), without a hit: top-dose activation, most hits filed as activators; hit rate 0.31% among 410,000; also: potency is read from the fitted curve at half-maximal effect; % of control where 0% means no effect; nearly all actives have a fitted effect of over 65% in size
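AREc32 cells carrying an ARE-driven firefly luciferase, 1000 cells/well in OPTI-MEM with 5% FBS, dosed after overnight attachment and incubated 24 hr at 37 deg C. Steady-Glo luminescence read after 30 min at RT.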
TCR activator – T cell receptor activation. primary human leukocytes, anti-CD3, IL-2 HTRF, 48 h. Potency, µM (series often up to 9.22 µM), without a hit: at the top dose activation of IL-2 secretion, usual class: activators. 330,000 tested, under 10 active; also: % of control where 0% means no effect
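TCR engagement came from a-CD3 beads alone, with compounds added to primary human leukocytes for 48 hr. Secreted IL-2 bridged europium cryptate- and d2-labelled anti-IL-2 antibodies, giving FRET emission at 665nm after 320nm excitation.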
A549 tox – A549 cytotoxicity, counter-screen for Nrf2 inhibitors | AID 504648 | Potency, µM (doses to about 46 µM), inactives show at the top dose activity change, negative = cytotoxicity, actives largely listed as inhibitors | A549 ARE-Fluc cells, CellTiter-Fluor viability, 18-24 h | hit rate 0.16% among 390,000; also: potency is read from the fitted curve at half-maximal effect; % is scaled to controls: 0 for no effect and ±100 for the full control effect
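A549 ARE-Fluc cells in 5% FBS OPTI-MEM, 5000 cells/well, rested 2 h then exposed to compounds in concentration-response for 18-24 h at 37 °C. Viability by CellTiter-Fluor fluorescence (Ex 405/Em 525) after 30 min; luciferase luminescence (BugLite, 15 min, RT) read afterwards.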
AT treatment – potential ataxia-telangiectasia treatment. Potency, µM (titrated, usually from 57.5 µM), for the others: top-dose activation, hits mostly activators. hit rate 0.19% among 320,000. F2112 A-T fibroblasts, KAP-1 phosphorylation AlphaLISA; neocarzinostatin DNA damage 30 min before lysis. AID 485349; also: potency is read from the fitted curve at half-maximal effect; % of control where 0% means no effect; nearly all actives have a fitted effect of over 45% in size
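hTERT-immortalized A-T patient fibroblasts (F2112), 500 cells/well in OPTI-MEM, 1% FBS, got compounds for 60 min, then NCS for 30 min at 37C. Lysates were then assayed for phospho-KAP-1 by AlphaLISA (anti-pKAP1 donor, anti-KAP1 acceptor beads), 6 hr at 25C.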
* marks the source's active call; other numbers are inactive results; ? = inconclusive; · = not tested or not shown; [ ] = another dose, or the depositor's remark. Hits are enriched below; roughly 2.6% of the tested compounds scored in any of these assays. Unless noted, calls follow the shape of the dose curve; as a rule, active = well fitted curve in the direction sought with a large enough effect; inconclusive = small, poorly fitted or top-dose-only effect, or another doubt; inactive = no such curve, though single readings can be large; an effect the other way counts as inactive or inconclusive.

SMILES	Nrf2 block	CCT modulator	Nrf2 activator	TCR activator	A549 tox	AT treatment
O=C(Nc1ccc2nc3n(c(=O)c2c1)CCCCC3)c1cccc(C(F)(F)F)c1	11.6µM*	·	5.1%	·	-16.8%	·
CN(C)c1ccc([N+](=O)[O-])c([N+](=O)[O-])c1	-20.1%	1.9	11.2µM*	0.0%	?	·
CCOc1ccc(NC(=O)C2C(C(=O)O)C3(Cl)C(Cl)=C(Cl)C2(Cl)C3(Cl)Cl)cc1 (centres undefined)	?	-0.4	0.2%	-2.5%	1.8%	-6.1%
Cc1ccccc1C(=O)Nc1sc2c(c1C(=O)O)CCC(C(C)(C)C)C2 (centres undefined)	3.66µM*	·	-3.1%	·	-19.0%	·
N#CC1=C(N)Oc2c(c(=O)sc3ccccc23)C1c1cccnc1 (centres undefined)	-7.1%	-42.9*	0.2%	·	-18.7%	-0.1%
CCn1nc(/C=C/c2ccccc2)nc2c(=O)n(C)c(=O)nc1-2	?	2.4	-2.8%	2.8%	5.8µM*	6.0%
Cc1cccc(CN2CCCC(C(=O)c3cccc(OC(C)C)c3)C2)n1 (centres undefined)	-19.1%	1.7	6.4%	10.2%	-3.4%	5.8%
Cc1c(C(=O)NCCC2=CCCCC2)oc2ccc(S(=O)(=O)N3CCC4(CC3)OCCO4)cc12	7.31µM*	-2.0	2.1%	3.2%	-15.9%	-1.1%
O=C(/C=C/c1ccccc1)c1c(O)n(CCc2ccccc2)c(=O)[nH]c1=O	-6.1%	-1.6	8.91µM*	2.3%[46.1 µM]	?	10.8%
COc1cc([C@@H]2c3cc4c(cc3[C@H](O)[C@H]3COC(=O)[C@@H]23)OCO4)cc(OC)c1OC	?	·	·	·	-12.4%	·
CN1CC[C@]23c4c5ccc(O)c4OC2[C@H](O)C=CC3[C@H]1C5 (some centres undefined)	9.9%	-2.0	2.9%	4.6%	6.7%	0.9%
CCn1nc(-c2cccs2)nc2c(=O)n(C)c(=O)nc1-2	5.17µM*	1.1	-3.9%	-1.6%	1.46µM*	26.6%
O=S(=O)(c1ccc(F)c(F)c1F)N1CCN(c2ncnc3sccc23)CC1	13µM*	-0.8	4.9%	-34.3%	-0.4%	2.7%
O=C(Nc1cccc(C(F)(F)F)c1)C1CCCN1S(=O)(=O)c1cccc2nsnc12 (centres undefined)	?	·	4.0%	·	-9.7%	·
CCn1nc(C)c(CN2CCCC(C(=O)c3cccc(OC(C)C)c3)C2)c1C (centres undefined)	10.3µM*	-7.3	0.0%	3.5%	0.0%	8.7%
CCCCn1c(N)c(C(=O)OCCOC)c2nc3ccccc3nc21	-0.1%	0.3	-0.1%	15.3%	10.3%	6.9%
CN1CCC23c4c5ccc(O)c4O[C@@H]2[C@H](O)C=CC3C1C5 (some centres undefined)	3.9%	-45.0*	-1.2%	2.8%	-2.6%	2.5%
N#CC1=C(N)Oc2c(c(=O)oc3ccccc23)C1c1ccncc1 (centres undefined)	4.7%	-0.9	0.3%	-8.0%	10.7%	-3.1%
O=C(c1cc(F)ccc1F)C1CCCN(CCCc2ccccc2)C1 (centres undefined)	0.5%	-30.0*	0.3%	0.7%	-1.2%	0.9%
CCOc1ccc(-n2c(-c3cccs3)nc3ccccc3c2=O)cc1	-23.4%	-1.0	-0.6%[9.22 µM]	-5.7%	-1.3%	-3.7%[11.5 µM]
CC(c1nccs1)N(C)C(=O)c1cn(Cc2cccc3ccccc23)nn1 (centres undefined)	?	-1.0	-0.6%	-1.1%	0.6%	5.5%
COCCCn1c(N)c(C(=O)NCCC(C)C)c2nc3ccccc3nc21	16.4µM*	-1.2	0.1%	4.6%	?	?
Cc1cc(C)c2c(ccc3cccc[n+]32)c1	1.3µM*	-0.5	-0.8%	-2.0%	?	·
CCN(CC)P(=O)(Nc1ccc([N+](=O)[O-])cc1)c1c(C)nn(CCC#N)c1NC(=O)c1ccc(Cl)cc1Cl (centres undefined)	?	-1.7	2.1%	1.3%	-7.7%	-1.1%
